# Source: PubChem BioAssay (NCATS)
# Inconclusive results are not listed. A call without a number means that no potency is given here. The source made the active and inactive calls. Calls follow the shape of the dose curve; as a rule, active = well fitted curve in the direction sought with a large enough effect; inconclusive = small, poorly fitted or top-dose-only effect, or another doubt; inactive = no such curve, though single readings can be large; an effect the other way counts as inactive or inconclusive.
# Target: D(1A) dopamine receptor (Homo sapiens) (UniProt P21728)
# Assay: HTS Assay for Allosteric Agonists of the Human D1 Dopamine Receptor: Primary Screen for Potentiators (AID 488982)
# Details: HEK293 T-REx D1 inducible cells, calcium flux, kinetic fluorescence; series mostly up to 8.37 µM
# Outline: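 Tetracycline-induced HEK293 Trex D1 cells with forced coupling to calcium, loaded with no-wash calcium dye; kinetic fluorescence read 180 s after compound addition for agonism, then a further 180 s after an EC20 dopamine challenge for potentiation.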
# Sequence of D(1A) dopamine receptor (Homo sapiens) (P21728 whole entry, looked up): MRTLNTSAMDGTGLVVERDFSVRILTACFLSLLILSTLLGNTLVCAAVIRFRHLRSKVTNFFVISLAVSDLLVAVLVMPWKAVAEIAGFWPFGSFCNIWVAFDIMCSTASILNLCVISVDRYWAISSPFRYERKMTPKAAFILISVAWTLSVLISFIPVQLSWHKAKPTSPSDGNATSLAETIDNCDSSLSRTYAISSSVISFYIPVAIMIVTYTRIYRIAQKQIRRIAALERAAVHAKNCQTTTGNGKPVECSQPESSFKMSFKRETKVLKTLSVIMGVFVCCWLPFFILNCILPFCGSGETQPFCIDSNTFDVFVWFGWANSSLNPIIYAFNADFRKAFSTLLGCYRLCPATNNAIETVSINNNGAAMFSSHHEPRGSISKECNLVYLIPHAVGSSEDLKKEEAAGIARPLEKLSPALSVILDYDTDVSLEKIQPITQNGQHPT
row,SMILES,outcome
1,Cc1ccc(S(=O)(=O)N[C@@H](Cc2ccccc2)C(=O)CCl)cc1,inactive
2,CCN1CCCC1CNC(=O)c1cc(S(N)(=O)=O)ccc1OC (configuration not stated),inactive
3,CC1CC2C3CCC4=CC(=O)C=C[C@]4(C)[C@@]3(F)[C@@H](O)C[C@]2(C)[C@@]1(O)C(=O)CO (some centres not stated),inactive
4,O=C(O)C1CCCN(CCC=C(c2ccccc2)c2ccccc2)C1 (configuration not stated),inactive
5,OCc1ccc(-c2nn(Cc3ccccc3)c3ccccc23)o1,inactive
6,CC(=O)[C@H]1CC[C@H]2[C@@H]3CCC4=CC(=O)CC[C@]4(C)[C@H]3CC[C@]12C,inactive
7,CCCCS(=N)(=O)CCC(N)C(=O)O (configuration not stated),inactive
8,CC1=C(C(=O)O)N2C(=O)[C@@H](NC(=O)C(N)c3ccccc3)[C@H]2SC1 (some centres not stated),inactive
9,NC(=O)c1cccc(N)c1,inactive
10,Nc1nc(N)c2nc(CNc3ccc(C(=O)NC(CCC(=O)O)C(=O)O)cc3)cnc2n1 (configuration not stated),inactive
11,COc1cc2nc(N3CCCN(C)CC3)nc(NC3CCN(Cc4ccccc4)CC3)c2cc1OC,inactive
12,N[C@@H](Cc1ccc(O)c(O)c1)C(=O)O,inactive
13,CC(C)NCC(O)c1ccc(NS(C)(=O)=O)cc1 (configuration not stated),inactive
14,COc1cc2ncnc(Nc3cccc(Cl)c3)c2cc1OC,inactive
15,NC(=O)c1ccc2[nH]ccc2c1,inactive
16,CCN(CC)CCn1c(=O)c(Cc2ccc(OC)cc2)nc2ccccc21,inactive

# Target: ATP-dependent 6-phosphofructokinase (Trypanosoma brucei brucei) (UniProt O15648)
# Assay: qHTS Assay to Find Inhibitors of T. brucei phosphofructokinase: hit validation (AID 492961);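 also: luminescence reports ADP formed as PFK phosphorylates fructose-6-phosphate with ATP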
# Details: T. brucei PFK, ADP-Glo luminescence; series mostly up to 51.4 µM
# Outline: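 Inhibition of parasite PFK is measured as reduced ADP formation, quantified via luciferase after ATP depletion. Assay used 0.1 mM ATP, 0.5 mM F6P, 1.25 nM enzyme, 45 min incubation.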
# Sequence of ATP-dependent 6-phosphofructokinase (Trypanosoma brucei brucei) (O15648 whole entry, looked up): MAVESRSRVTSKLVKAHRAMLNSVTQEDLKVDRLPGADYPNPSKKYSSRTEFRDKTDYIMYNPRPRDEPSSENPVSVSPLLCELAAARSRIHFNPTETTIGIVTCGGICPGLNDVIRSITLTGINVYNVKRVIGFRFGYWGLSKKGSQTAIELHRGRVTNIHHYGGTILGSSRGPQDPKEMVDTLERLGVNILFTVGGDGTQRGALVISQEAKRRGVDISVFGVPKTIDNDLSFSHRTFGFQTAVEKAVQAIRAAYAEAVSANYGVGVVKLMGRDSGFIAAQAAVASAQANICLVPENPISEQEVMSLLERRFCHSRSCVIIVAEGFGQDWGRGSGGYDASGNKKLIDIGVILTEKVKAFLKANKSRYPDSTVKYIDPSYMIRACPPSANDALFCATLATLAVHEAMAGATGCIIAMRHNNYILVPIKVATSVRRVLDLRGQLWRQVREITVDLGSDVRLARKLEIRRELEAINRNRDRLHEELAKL
row,SMILES,Potency
1,Cn1nnc2c(C(N)=O)ncn2c1=O,inactive
2,O=c1cc(O)c(Cl)c[nH]1,inactive
3,CCCc1nc(C)c2c(=O)[nH]c(-c3cc(S(=O)(=O)N4CCN(CC)CC4)ccc3OCC)nn12,inactive
4,COc1cnc(NS(=O)(=O)c2ccc(N)cc2)nc1,inactive
5,NC(N)=NC(N)=NCCc1ccccc1,inactive
6,CCn1cc(C(=O)O)c(=O)c2cc(F)c(N3CCNCC3)cc21,inactive
7,Nc1nc(N)nc(-c2cc(Cl)ccc2Cl)n1,inactive
8,CC(C)(Sc1cc(C(C)(C)C)c(O)c(C(C)(C)C)c1)Sc1cc(C(C)(C)C)c(O)c(C(C)(C)C)c1,inactive
9,Cc1oc(=O)oc1CN1CCN(c2cc3c(cc2F)c(=O)c(C(=O)O)c2n3C(C)S2)CC1 (configuration not stated),inactive
10,CCOC(=O)c1ccc(C#Cc2ccc3c(c2)C(C)(C)CCS3)nc1,inactive
11,CC(C)NCC(O)c1ccc(NS(C)(=O)=O)cc1 (configuration not stated),inactive
